Consider ten molecules from PubChem BioAssay (Tox21).

Experiment [1] can be described thus: A CellTox Green Cytotoxicity Assay to monitor cytotoxicity in HEK293 cells - 40 hour (AID 1224871). Note: nearly all actives have a fitted effect of over 45% in size. Note: potency is the fitted concentration of half-maximal effect. The essentials:
(§1)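 Tox21 screen in HEK293: membrane-impermeant cyanine dye fluoresces on binding dead-cell DNA; compound pinned 5 h post-seeding, plates held at 37 C, signal read repeatedly through 40 h.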

A short description of experiment [2]: qHTS RealTime-Glo MT Cell Viability Assay in HEK293 cells - 16 hour (AID 1224872). For activity change, negative = cytotoxicity: top concentration of the series differs between compounds. Note: nearly all actives have a fitted effect of over 50% in size. Note: potency is the fitted concentration of half-maximal effect. An outline of the steps:
(§2)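 HEK293 cells seeded with NanoLuc/prosubstrate reagent, rested 5 h at 37 C, then dosed and kept at 37 C up to 40 h. Nonlytic real-time luminescence from viable cells read at 0, 8, 16, 24, 32 and 40 h.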
For orientation: qHTS replaces the single test concentration by a dilution series.

The nature of experiment [3]: qHTS RealTime-Glo MT Cell Viability Assay in HepG2 cells - 8 hour (AID 1224873). Note: nearly all actives have a fitted effect of over 55% in size. Note: potency is the fitted concentration of half-maximal effect. The essentials: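 Real-time viability: cells seeded at 600 per well together with NanoLuc and cell-permeant prosubstrate, compounds added after 5 h incubation. Luminescence tracked at 0, 8, 16, 24, 32 and 40 h of exposure.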
A short description of experiment [4]: qHTS RealTime-Glo MT Cell Viability Assay in HEK293 cells - 40 hour (AID 1224874). Note: nearly all actives have a fitted effect of over 50% in size. Note: potency is the fitted concentration of half-maximal effect. Conditions: RealTime-Glo luminescence; max response: active compounds read low. The essentials: (§3)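 HEK293 + NanoLuc + prosubstrate, 600 cells/well; 5 h, 37 C/5% CO2; compound 23 nL in DMSO by pintool; 37 C; luminescence read at 0, 8, 16, 24, 32 and 40 h time points.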
Experiment [5] in a line: A CellTox Green Cytotoxicity Assay to monitor cytotoxicity in HEK293 cells - 24 hour (AID 1224875). For activity change: series mostly up to about 77 µM. Note: nearly all actives have a fitted effect of over 45% in size. Note: potency is the fitted concentration of half-maximal effect. An outline of the steps: as §1
Experiment [6] is described as follows: qHTS RealTime-Glo MT Cell Viability Assay in HepG2 cells - 32 hour (AID 1224877). Note: nearly all actives have a fitted effect of over 55% in size. Note: potency is the fitted concentration of half-maximal effect. An outline of the steps: (§4)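 HepG2 cells (600/well) were dispensed with RealTime-Glo reagents, incubated 5 h at 37 °C, then treated with compounds in DMSO for up to 40 h. Nonlytic NanoLuc luminescence reflecting viable cells was read at each stated time point.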
The nature of experiment [7]: A CellTox Green Cytotoxicity Assay to monitor cytotoxicity in HepG2 cells - 24 hour (AID 1224878). Note: nearly all actives have a fitted effect of over 45% in size. Note: potency is the fitted concentration of half-maximal effect. An outline of the steps: (§5)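 Measurements at 0, 8, 16, 24, 32 and 40 h of treatment captured CellTox Green fluorescence in HepG2 cells that had been co-plated with reagent and preincubated 5 h at 37 C/5% CO2.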
Experiment [8] in a line: A CellTox Green Cytotoxicity Assay to monitor cytotoxicity in HepG2 cells - 40 hour (AID 1224879). Note: nearly all actives have a fitted effect of over 40% in size. Note: potency is the fitted concentration of half-maximal effect. An outline of the steps: as §5
A short description of experiment [9]: qHTS RealTime-Glo MT Cell Viability Assay in HEK293 cells - 0 hour (AID 1224880). Note: top concentration of the series differs between compounds; nearly all actives have a fitted effect of over 45% in size. The essentials: as §3
The nature of experiment [10]: A CellTox Green Cytotoxicity Assay to monitor cytotoxicity in HEK293 cells - 32 hour (AID 1224881). Note: nearly all actives have a fitted effect of over 40% in size. Note: potency is the fitted concentration of half-maximal effect. An outline of the steps:
as §1

A short description of experiment [11]: A CellTox Green Cytotoxicity Assay to monitor cytotoxicity in HepG2 cells - 0 hour (AID 1224882). Note: nearly all actives have a fitted effect of over 35% in size. An outline of the steps: as §5
Experiment [12] is described as follows: A CellTox Green Cytotoxicity Assay to monitor cytotoxicity in HepG2 cells - 32 hour (AID 1224883). Note: nearly all actives have a fitted effect of over 50% in size. Note: potency is the fitted concentration of half-maximal effect. An outline of the steps:
as §5

The nature of experiment [13]: A CellTox Green Cytotoxicity Assay to monitor cytotoxicity in HEK293 cells - 8 hour (AID 1224884). Note: nearly all actives have a fitted effect of over 35% in size. An outline of the steps:
as §1

Experiment [14] in a line: qHTS RealTime-Glo MT Cell Viability Assay in HepG2 cells - 16 hour (AID 1224885). Note: nearly all actives have a fitted effect of over 50% in size. Note: potency is the fitted concentration of half-maximal effect. The essentials:
as §4

The nature of experiment [15]: qHTS RealTime-Glo MT Cell Viability Assay in HEK293 cells - 24 hour (AID 1224886). For activity change, negative = cytotoxicity: top concentration of the series differs between compounds. Note: nearly all actives have a fitted effect of over 50% in size. Note: potency is the fitted concentration of half-maximal effect. The essentials: as §2
The nature of experiment [16]: qHTS RealTime-Glo MT Cell Viability Assay in HEK293 cells - 8 hour (AID 1224887). For activity change, negative = cytotoxicity: top concentration of the series differs between compounds. Note: nearly all actives have a fitted effect of over 50% in size. Note: potency is the fitted concentration of half-maximal effect. An outline of the steps: as §3
The nature of experiment [17]: A CellTox Green Cytotoxicity Assay to monitor cytotoxicity in HEK293 cells - 16 hour (AID 1224888). Note: nearly all actives have a fitted effect of over 35% in size. Note: potency is the fitted concentration of half-maximal effect. An outline of the steps: as §1
Experiment [18] in a line: A CellTox Green Cytotoxicity Assay to monitor cytotoxicity in HepG2 cells - 8 hour (AID 1224890). Note: nearly all actives have a fitted effect of over 45% in size. Note: potency is the fitted concentration of half-maximal effect. The essentials:
as §5

A short description of experiment [19]: qHTS RealTime-Glo MT Cell Viability Assay in HepG2 cells - 0 hour (AID 1224889). Note: nearly all actives have a fitted effect of over 50% in size. An outline of the steps: as §4
The nature of experiment [20]: A CellTox Green Cytotoxicity Assay to monitor cytotoxicity in HepG2 cells - 16 hour (AID 1224876). Note: nearly all actives have a fitted effect of over 45% in size. Note: potency is the fitted concentration of half-maximal effect. An outline of the steps: as §5

A number with no mark means an inactive call. Results filed as inconclusive are left out. The source made the active and inactive calls. Calls come from the whole dose curve; as a rule, active = well fitted curve in the direction sought with a large enough effect in the repeat runs; inconclusive = weak or mixed curves; inactive = no such curve, though single readings can be large; an effect the other way counts as inactive or inconclusive.
% is set by controls: 0 for no effect and ±100 for the full control effect.

Turning to `CN(C)S(=O)(=O)N(SC(F)(Cl)Cl)c1ccccc1`, the Potency in experiment [1] is 3.09 µM (active); in [2] it was 4.9 µM (active); in experiment [3], 21.9 µM (active); in experiment [4] it was 4.36 µM (active); in experiment [5], 13.8 µM (active); in [6], 9.77 µM (active). Moreover, the Potency in experiment [7] was 7.76 µM (active); in experiment [8] it was 4.9 µM (active); in [10] it was 4.9 µM (active); in experiment [12] it was 5.49 µM (active); in [14], 15.5 µM (active); in [15], 4.36 µM (active). The Potency in experiment [16] is 9.77 µM (active); in experiment [17], 19.5 µM (active). For the same molecule, the Potency result in experiment [9], in experiment [11], in experiment [13] and in experiment [18] was “inactive” in each case.
On to `Brc1c(Br)c(Br)c(Oc2c(Br)c(Br)c(Br)c(Br)c2Br)c(Br)c1Br`, for which the cytotoxicity increase in experiment [1] was 1.02% [at 15.8 µM]; in [8], 1.89% [at 15.8 µM]; in experiment [10], -3.94% [at 15.8 µM]; in experiment [12], 0.162% [at 15.8 µM]; in experiment [13], -3.68% [at 15.8 µM]; in experiment [18], -0.348% [at 15.8 µM]. In addition, the activity change, negative = cytotoxicity was 3.04% [at 15.8 µM] in experiment [2]; -0.353% [at 15.8 µM] in [9]; -0.0351% [at 15.8 µM] in experiment [15]; 4.64% [at 15.8 µM] in experiment [16]; 13.9% [at 15.8 µM] in [19]. In addition, the viability change, negative = cytotoxic in [3] is 5% [at 15.8 µM]. In experiment [4], the max response was 1.84%. Further, the activity change in [5] is -3.29% [at 15.8 µM, active compounds read high]; in experiment [17], -4.12% [at 15.8 µM, active compounds read high]. Also, the activity change, negative = cytotoxic is -3.04% [at 15.8 µM] in experiment [6] and 1.53% [at 15.8 µM] in experiment [14]. Besides, the figures for the cytotoxicity in [7] and in experiment [11] were -2.63% [at 15.8 µM] and -0.0157% [at 15.8 µM], respectively.
Consider `COCC(=O)N(c1c(C)cccc1C)[C@H](C)C(=O)OC`, for which the Potency result in experiment [1], in experiment [2], in experiment [3], in experiment [5], in experiment [6] and in [7] was “inactive” each time. For the same molecule, the Potency result in experiment [8], in experiment [10], in experiment [11], in experiment [12], in experiment [13] and in [14] was “inactive” in each case. In addition, the Potency result in experiment [15], in experiment [17], in experiment [19] and in [18] was “inactive” throughout. Further, the max response in experiment [4] is -0.139%.
Consider `c1ccc2cc3c(cc2c1)-c1cccc2cccc-3c12`, for which the Potency result in [1], in experiment [2], in experiment [3], in experiment [5], in experiment [20] and in experiment [6] was “inactive” in each case. Moreover, the Potency result in experiment [7], in experiment [10], in [11], in [12], in [13] and in [14] was “inactive” in each case. Further, the Potency result in experiment [15], in experiment [16], in [17], in experiment [19] and in experiment [18] was “inactive” in each case. Further, the max response in experiment [4] is 18.7%.
Consider `CN(C)CCc1c[nH]c2cccc(O)c12`, for which the Potency entry in [1], in experiment [2], in [3], in experiment [5], in [20] and in experiment [6] was “inactive” throughout. Also, the Potency result in experiment [7], in experiment [9], in [10], in [11], in [12] and in experiment [13] was “inactive” throughout. The Potency entry in [14], in experiment [15], in [16], in experiment [17], in experiment [19] and in experiment [18] was “inactive” in each case. For the same molecule, the max response in [4] was -1.01%.
For `CN(C)C(=S)[S-].CN(C)C(=S)[S-].[Cu+2]`, the Potency in experiment [1] is 2.38 µM (active); in [2], 1.89 µM (active); in [3] it was 6.7 µM (active); in [4], 1.19 µM (active); in experiment [5] it was 2.38 µM (active); in experiment [6] it was 2.67 µM (active). Also, the Potency in experiment [7] is 2.38 µM (active); in [8], 2.67 µM (active); in experiment [10], 2.38 µM (active); in [12], 2.99 µM (active); in [14], 3.77 µM (active); in experiment [15], 1.34 µM (active). Moreover, the Potency in [17] was 2.38 µM (active). For the same molecule, the activity change, negative = cytotoxicity is -3.44% [at 15.8 µM] in experiment [9] and -22.4% [at 15.8 µM] in experiment [19]. Further, in experiment [11], the cytotoxicity was 0.299% [at 15.8 µM].
`CC1(C)CN=C(NN=C(/C=C/c2ccc(C(F)(F)F)cc2)/C=C/c2ccc(C(F)(F)F)cc2)NC1`: the Potency is 49 µM (active) in experiment [1]; 49 µM (active) in experiment [2]; 24.5 µM (active) in experiment [3]; 38.9 µM (active) in experiment [4]; 24.5 µM (active) in [20]; 17.4 µM (active) in experiment [6]. The Potency is 19.5 µM (active) in experiment [7]; 15.5 µM (active) in experiment [8]; 54.9 µM (active) in experiment [10]; 17.4 µM (active) in experiment [12]; 19.5 µM (active) in experiment [14]; 43.6 µM (active) in experiment [15]. In [18], the Potency is 34.7 µM (active). Besides, the Potency entry in experiment [9], in experiment [11] and in experiment [19] was “inactive” throughout.
With `Fc1ccc(Oc2ccnc3cc(Cl)cc(Cl)c23)cc1`, the Potency result in experiment [1], in experiment [3], in [5], in experiment [6], in experiment [7] and in experiment [9] was “inactive” each time. Besides, the Potency entry in [12], in [13], in experiment [14], in experiment [17], in [19] and in experiment [18] was “inactive” throughout. Also, the Potency in experiment [2] is 7.76 µM (active); in experiment [4], 9.77 µM (active); in [15], 11 µM (active); in experiment [16], 7.76 µM (active).
With `CCOP(=S)(OCC)SCCS(=O)(=O)CC`, the Potency entry in experiment [1], in experiment [2], in [3], in [5], in [20] and in [6] was “inactive” each time. Also, the Potency entry in experiment [7], in experiment [8], in [9], in [10], in experiment [11] and in experiment [12] was “inactive” each time. In addition, the Potency entry in experiment [13], in experiment [14], in [15], in experiment [17] and in experiment [18] was “inactive” in each case.
Take `O=[N+]([O-])c1c2ccccc2cc2ccccc12`: the Potency in experiment [1] was 5.43 µM (active); in experiment [5], 5.43 µM (active); in [20], 1.08 µM (active); in [8] it was 60.9 µM (active); in experiment [10] it was 5.43 µM (active); in experiment [17], 5.43 µM (active). In addition, the Potency entry in experiment [2], in experiment [3], in experiment [6], in experiment [9], in experiment [11] and in experiment [13] was “inactive” each time. The Potency result in experiment [14], in [15], in experiment [16], in [19] and in experiment [18] was “inactive” throughout. Besides, in experiment [4], the max response is 1.8%.
